The results in this text go back to PubChem BioAssay (NCI).

Test in all cases: NCI-60 one-dose screen, 48 h (100 = growth as untreated, 0 = no growth, -100 = all killed)
Common to all, as to conditions: 10 µM unless noted

Assay [1] has as its system SR leukemia.
Assay [2] concerns RPMI-8226 leukemia.
Assay [3] concerns OVCAR-8 ovarian.
Assay [4] has as its system OVCAR-5 ovarian.
Assay [5] concerns OVCAR-4 ovarian.
The subject of assay [6] is SK-OV-3 ovarian.
The subject of assay [7] is IGROV1 ovarian.
Assay [8] deals with OVCAR-3 ovarian.
Assay [9] concerns HS 578T breast.
Assay [10] deals with NCI/ADR-RES ovarian.

“And” between values parts separate entries of the source, which are not always exact repeats. Identical values can stand only once. About 83,000 compounds went through this panel and 20% of them were active in at least one assay; those are over-represented in the sample as a whole.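 For each line, cells grew in 96-well plates with the test compound present at a single concentration for 48 hours.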 The source made the active and inactive calls. How the source made its calls: active means growth percent below 10; inactive means the rest.

With `CCN(CC)CCOc1ccc(/C(=C(\Cl)c2ccccc2)c2ccccc2)cc1`, the growth in [1] was 17.4% (inactive) and 85.1% (inactive); in assay [2] it was -21.2% (active) and 88.8% (inactive); in [3], 67.2% (inactive) and 104% (inactive); in assay [4], 47.5% (inactive) and 72.4% (inactive); in assay [5], 55.5% (inactive) and 47.4% (inactive); in [6], 45.5% (inactive) and 80.8% (inactive). The growth is 53.6% (inactive) in assay [7]; 76.9% (inactive) and 118% (inactive) in assay [8]; 55% (inactive) in assay [9]; 59.3% (inactive) and 92.9% (inactive) in assay [10].

Consider `CN(C)CC1(C)Cc2ccsc2C1O` (stereo not given), for which the growth in assay [1] was 102% (inactive) and 83.2% (inactive); in assay [2] it was 106% (inactive) and 98.8% (inactive); in [3], 110% (inactive) and 105% (inactive); in assay [4], 101% (inactive) and 105% (inactive); in assay [5], 113% (inactive) and 100% (inactive); in assay [6], 109% (inactive) and 104% (inactive). Besides, the growth in assay [7] is 123% (inactive) and 110% (inactive); in assay [8] it was 127% (inactive) and 105% (inactive); in assay [9], 129% (inactive); in assay [10], 106% (inactive) and 103% (inactive).

In the case of `Nc1ccc(S(=O)(=O)c2ccc(N)cc2)cc1`, the growth is 99.7% (inactive) and 121% (inactive) in [1]; 96.7% (inactive) and 85.4% (inactive) in [2]; 97.2% (inactive) and 93.1% (inactive) in assay [3]; 104% (inactive) and 96.4% (inactive) in assay [4]; 111% (inactive) and 117% (inactive) in assay [5]; 118% (inactive) and 102% (inactive) in assay [6]. In addition, the growth in assay [7] was 108% (inactive) and 61% (inactive); in [8], 121% (inactive) and 112% (inactive); in assay [9], 106% (inactive) and 96.8% (inactive); in assay [10] it was 101% (inactive) and 97.2% (inactive).

`CCOC(=O)n1cc(-c2nonc2-c2cn(C)c3ccc(OC)cc23)c2cc(F)ccc21`: the growth was 79% (inactive) in [1]; 74.5% (inactive) in assay [2]; 75.7% (inactive) in assay [3]; 62% (inactive) in [4]; 75% (inactive) in [5]; 81% (inactive) in assay [6]. In addition, the growth in [7] is 73.2% (inactive); in [8], 87.4% (inactive); in [9] it was 70.2% (inactive); in assay [10], 82.2% (inactive).

For the compound `Clc1cccc(Nc2ncnc3ccc(-c4cncc(-n5cnnn5)c4)cc23)c1`, the growth in [1] was 71.2% (inactive); in assay [2], 35.5% (inactive); in [3] it was 75.1% (inactive); in assay [4] it was 65.2% (inactive); in assay [5], 90.2% (inactive); in [6] it was -4.88% (active). In addition, the growth in assay [7] is 26.1% (inactive); in [8], 66.1% (inactive); in assay [9] it was 67.2% (inactive); in assay [10] it was 76.4% (inactive).

`O=C1/C(=C/c2cn(-c3ccccc3)nc2-c2ccccc2)SC(=S)N1c1ccc(Cl)cc1`: the growth in [1] was 39.5% (inactive); in assay [2] it was 78.8% (inactive); in assay [3] it was 64.5% (inactive); in [4], 93.4% (inactive); in [5], 80.3% (inactive); in assay [6], 104% (inactive). In addition, the growth was 69.1% (inactive) in assay [7], 83.4% (inactive) in assay [8], 83.7% (inactive) in [9] and 85.7% (inactive) in assay [10].

For `O=[N+]([O-])c1ccc2[nH]c3nccc(NCc4cccc(Cl)c4)c3c2c1`, the growth in assay [1] was 50.5% (inactive); in assay [2], 82.9% (inactive); in assay [3] it was 37.5% (inactive); in [4], 86.3% (inactive); in assay [5], -35% (active); in assay [6], 91.9% (inactive). Besides, the growth in assay [7] was 93.1% (inactive); in [8], 49.8% (inactive); in [9] it was 17.5% (inactive); in assay [10], 64.4% (inactive).

For the compound `O=C1OCC2=C1C(c1cccc(C(F)(F)F)c1)c1cc3c(cc1N2CCO)CCC3` (stereo not given), the growth in [1] is 11.1% (inactive); in assay [2], 17.9% (inactive); in assay [3], 5.39% (active); in [4], 36.1% (inactive); in [5], 52.3% (inactive); in assay [6], 5.48% (active). Further, the growth was 23.5% (inactive) in [7], -17.8% (active) in assay [8], 28% (inactive) in [9] and 17.7% (inactive) in assay [10].

Take `O=C1/C(=C/c2ccc(-c3cccc(C(F)(F)F)c3)o2)SC(=S)N1CCc1ccc(O)cc1`: the growth in [1] is 32.5% (inactive); in assay [2], 68.3% (inactive); in assay [3] it was 15.2% (inactive); in assay [4] it was 82.7% (inactive); in assay [5] it was 48.5% (inactive); in assay [6], 85.4% (inactive). For the same compound, the growth in [7] is 48.8% (inactive); in assay [8], 63.4% (inactive); in [9] it was 69.4% (inactive); in assay [10], 81.7% (inactive).

In the case of `CN(Cc1ccccc1)c1nc(Cl)c(C2CC(c3ccc4c(c3)OCO4)=NN2c2cc(Cl)cc(Cl)c2)s1` (stereo not given), the growth in [1] is 98.6% (inactive); in [2] it was 83.7% (inactive); in [3], 105% (inactive); in [4] it was 106% (inactive); in assay [5], 90.1% (inactive); in assay [6], 92.9% (inactive). Also, the growth in [7] was 95.3% (inactive); in assay [8] it was 103% (inactive); in assay [9], 96.5% (inactive); in [10] it was 104% (inactive).

Regarding `Cc1ccc(-c2nc3nc(-c4ccc(Br)cc4)nc(N4CCCNCC4)c3o2)cc1`, the growth in assay [1] was -32.2% (active); in assay [2], -36.9% (active); in [3], -45.6% (active); in assay [4], -44.4% (active); in assay [5] it was -94.2% (active); in assay [6] it was 110% (inactive). In addition, the growth in assay [7] was -75.6% (active); in assay [8], -95.1% (active); in [9], -30.3% (active); in assay [10], -64.8% (active).

As to `Clc1ccc(Nc2nc(Nc3ccc(Cl)cc3)nc(Nc3ccc(-c4cc(-c5cccc(Cl)c5)on4)cc3)n2)cc1`, the growth in [1] is -9.82% (active); in [2] it was 87% (inactive); in assay [3] it was 85.5% (inactive); in assay [4], 71.4% (inactive); in [5], 101% (inactive); in assay [6], 103% (inactive). The growth in assay [7] is 104% (inactive); in assay [8], 90.1% (inactive); in [9], 105% (inactive); in assay [10], 84.1% (inactive).
